In PubChem BioAssay AID1117319 (Southern Research Institute, 2015):
Where “and” joins values, the source holds several entries; their conditions need not be identical. Identical values can stand only once. Screen size: about 260,000 compounds; about 1,500 (0.58%) were called active. Not shown: some 5% with an inconclusive outcome.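 The calls were made as follows: active = inhibition above a set limit at one or more doses, reproduced on every date tested; inconclusive = results disagree between test dates, or hit never tested in dose response; inactive = the rest.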 A selection follows. Results with a measured potency or affinity are listed apart.

biological target: Virion infectivity factor (Human immunodeficiency virus type 1 group M subtype B (isolate BH10)) + Virion infectivity factor (Human immunodeficiency virus type 1 group M subtype B (isolate BRU/LAI)) + Virion infectivity factor (Human immunodeficiency virus type 1 group M subtype B (isolate PCV12)) + Virion infectivity factor (Human immunodeficiency virus type 1 group M subtype B (isolate HXB2)) + DNA dC->dU-editing enzyme APOBEC-3G (Homo sapiens) (UniProt P69720+P69721+P69722+P69723+Q9HC16); assay: inhibitors of Vif binding to APOBEC3G peptide, primary screen, biochemical, TR-FRET, GST-Vif 1-94, biotin-A3G peptide, dose response retest (AID 1117319); conditions: hits give high values;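 also: Vif residues 1-94 fused to GST binding biotinylated APOBEC3G peptide 110-148; 0% = full assay without inhibitor and 100% = GST in place of GST-Vif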

inhibition, inactive:
CCc1ccc(CN(C)C(C)C(=O)NCc2ccccc2)cc1 (configuration not stated) -5.54%
CCOC(=O)c1oc2cc(C)cc(C)c2c1C 12.6%
C[C@]1(C(=O)NCCN2CCOCC2)C=C[C@@H](Cc2ccccc2)N1C(=O)c1ccccc1 -2.79%
N#Cc1cnc(N)c(Br)c1 -0.24%
COc1ccc(-n2c(=S)[nH]c3cc(C(=O)NCc4cccnc4)ccc3c2=O)cc1 -1.63%
Fc1cccc(F)c1-n1c(CN2CCOCC2)csc1=S -4.65%
C/C(N)=C(/C#N)C(=O)CSc1nnc(Nc2cccc(C)c2)s1 29.1%
C/C(N)=C(/C#N)C(=O)CSc1nnc(Nc2ccccc2C)s1 5.27%
Cn1c(SCC(=O)NCc2ccc3c(c2)OCO3)nnc1-c1cc2ccccc2cc1O 5.67%
CCNc1nc(NCC)nc(SCC(C)=O)n1 1.47%
O=C(CCc1c[nH]c2ccccc12)NCc1ccco1 14.9%
O=C(Cc1c[nH]c2ccccc12)NCc1ccco1 -2.84%
O=C(NCc1ccccc1F)c1ccc(S(=O)(=O)NCc2ccco2)cc1 1.91%
NS(=O)(=O)c1ccc(CNC(=O)c2ccc(S(=O)(=O)NCc3ccco3)cc2)cc1 -7.37%
O=C(NCCc1ccccc1)c1nc2ncccn2n1 8.66%
COc1ccc(NC(=O)CCNS(=O)(=O)c2cccc3nonc23)cc1Cl 7.84%
COc1ccccc1/C=C(/CC(=O)NCc1ccc(F)cc1)c1nc2ccccc2s1 -7%
COc1ccc(/C=C(/CC(=O)NCc2ccc(Cl)cc2)c2nc3ccccc3s2)cc1 2.71%
COc1ccc(Cl)cc1C(=O)Nc1ccccc1N1CCN(C)CC1 1.41%
COC(=O)/C(=C/c1ccco1)NC(=O)c1ccccc1 11.2%
O=C(Nc1ccc(C(=O)O)cc1)/C(=C\c1ccco1)NC(=O)c1ccccc1 26.2%
Fc1ccc(-c2cc(C(F)(F)F)nc(-n3cccn3)n2)cc1 21.7%
CCc1ccc2[nH]c(=O)c(C(c3nnnn3CCOC)N3CCN(c4ccccc4)CC3)cc2c1 (configuration not stated) 9.41% and 22.6%
CCc1ccc2[nH]c(=O)c(C(c3nnnn3CCOC)N3CCN(c4ccc(F)cc4)CC3)cc2c1 (configuration not stated) 9.01% and 16.1%
Cc1ccc(SCC(=O)NNC(=O)CCS(=O)(=O)c2ccc(C)cc2)cc1 -4.89%
CCOCCCNC(=O)c1ccccc1Br 79.3%
CCCNC(=O)c1ccccc1C(=O)NCCC -3.84%
Cc1nn(-c2ccccc2)c(C)c1C1C(C#N)=C(N)Oc2n[nH]c(C)c21 (configuration not stated) -0.66%
CCCCC(=O)Nc1cccc(-c2csc(-c3ccccc3)n2)c1 -12.6%
O/N=C1\CC(O)Cc2nonc21 (configuration not stated) -4.67%
CCCC(c1nnnn1CC(=O)OCC)N(Cc1cc2c(C)cc(C)cc2[nH]c1=O)C1CCCC1 (configuration not stated) 68.5%
CCCC(c1nnnn1CC(=O)OCC)N(Cc1cc2ccc(C)cc2[nH]c1=O)C1CCCC1 (configuration not stated) 4.45% and 9.64%
O=C(Nc1ncn[nH]1)c1ccccc1O -9.78%
COc1ccc(N2C(=O)C3C4C=CC(C4)C3C2=O)c(OC)c1 (configuration not stated) 1.91%
COc1ccc(NC(=O)CN2CCN(c3ccccc3F)CC2)cc1 8.91%
COC(=O)c1ccc(CN(C(=O)N2CCN(C)CC2)S(=O)(=O)c2ccc(C)cc2)cc1 2.32%
CN1CCN(C(=O)CSc2nc(-c3ccco3)cc(C(F)(F)F)n2)CC1 -4.57%
O=C(CSc1nc(-c2ccco2)cc(C(F)(F)F)n1)N1CCCc2ccccc21 -15.3% and -9.35%
O=C(Nc1ccc(F)cc1)C(=O)C1C(=O)Nc2ccccc21 (configuration not stated) -6.37%
O=C(NCc1ccc(/C=c2\sc3n(c2=O)CCN=3)o1)C(=O)Nc1ccccc1 -17%
CCOC(=O)c1ccc(NC(=O)C(=O)NCc2ccc(/C=C(/C#N)C(=O)NCCOC)o2)cc1 -2.3%
COC(=O)C1=C(O)/C(=C\c2ccc(OCC(=O)Nc3ccccc3)cc2)N=C1C -9.89%
CCOC(=O)C1=C(O)/C(=C\c2sccc2C)N=C1C 0.95%
Cc1ccc(NC(=O)C(=O)NCc2ccc(/C=N/NC(=O)c3c(C)nc4cc(C)ccn34)o2)cc1 19.2%
Cc1ccc(NC(=O)C(=O)NCc2ccc(/C=N/NC(=O)c3c(C)nc4ccccn34)o2)cc1 26.2%
CCOC(=O)C1=C(O)/C(=C\c2cccs2)N=C1C 15.1%
Cc1ccc(NC(=O)C(=O)NCc2ccc(/C=C(/C#N)C(=O)NCc3cccnc3)o2)cc1 7.86%
O=C(COC(=O)/C=C/c1cccc(Br)c1)NCCC1=CCCCC1 12.4%
Cc1cc(C(=O)N2CCN(c3ccccc3Cl)CC2)c(C)o1 3.3%
C=CCNc1nc(-c2ccc(OC)cc2OC)cs1 -8.96%
COc1cc(NC(=O)COc2ccc(Cl)cc2)ccc1NC(=O)C(C)C 1.28%
CCCSc1cc(N)cc([N+](=O)[O-])c1 -12.3%
CCN(CC)CCN(C(=O)CCS(=O)(=O)c1ccccc1)c1nc2cc(C)cc(C)c2s1 7.31%
O=C(CSc1ncn[nH]1)Nc1ccc2c(c1)CCC2 -3.75%
CCCOc1ccc(/C=N/NC(=S)Nc2ccccc2[N+](=O)[O-])c(O)c1 5.31%
N#Cc1ccc(/C=N/NC(=S)Nc2ccc(S(=O)(=O)N3CCOCC3)cc2)cc1 27.6%
O=[N+]([O-])c1cc(/C=N/NC(=S)Nc2ccccc2Cl)ccc1Cl 8.67%
O=S(=O)(c1ccc(NC(=S)N/N=C/c2ccc(N3CCOCC3)cc2)cc1)N1CCOCC1 0.51%
CCOc1ccc(/C=N/NC(=O)C(OC)c2ccccc2)cc1 (configuration not stated) -8.04%
Cc1nnc(N(C)C(=O)c2cccnc2)s1 -3.79%
COc1ccc(/C=N/NC(=O)c2ccccc2)cc1CN1CCN(c2ccc(F)cc2)CC1 1.7%
COc1ccc(/C=N/NC(=O)c2ccccc2O)cc1Cn1cc([N+](=O)[O-])cn1 22.8%
COc1cc(C(=O)N/N=C/c2ccc(OC)c(CN3CCN(c4ccc(F)cc4)CC3)c2)ccc1O -4.76%
COc1ccc(/C=N\NC(=O)c2cccc([N+](=O)[O-])c2)cc1Cn1cc([N+](=O)[O-])cn1 9.14%
CC(=O)Oc1cc2c(cc1OC(C)=O)C(=O)CCCC2 -3.59%
CCc1cccc2c(C(=O)CSc3nncn3C)c[nH]c12 3.36%
O=C(COC(=O)c1ccccn1)NCc1cccc(Cl)c1 11.7%
CCC1CCCCN1C(=O)c1ccccc1OC1CCN(S(C)(=O)=O)CC1 (configuration not stated) 6.69%
Oc1c(CN2CCOCC2)cc(-c2ccccc2)cc1CN1CCOCC1 2.33%
Cc1c(Cl)cc(C(C)C)c(O)c1CN1CCOCC1 -0.22%
O=C(NCCCN1CCOCC1)c1csc2c1CCCC2 -1.89%
CCOc1ccc(-c2cc(C(=O)NCCCN3CCOCC3)c3ccccc3n2)cc1 -4.67%
COc1ccc(C2NC(=O)NC(O)(C(F)(F)F)C2C(=O)c2ccccc2)cc1OC (configuration not stated) -3.65%
O=C1NC(c2cn(-c3ccccc3)nc2-c2cccs2)C(C(=O)c2cccnc2)C(O)(C(F)(F)F)N1 (configuration not stated) 1.08%
CCC(Oc1ccccc1)C(=O)Nc1ccc(S(=O)(=O)N2CCOCC2)cc1 (configuration not stated) 15.9%
CCc1nc(SCC(=O)N2CCCC2)c2ccccc2n1 14.3%
CCOc1cc(C(=O)Nc2ccc(N3CCOCC3)cc2)cc(Br)c1OC 12.9%
O=S(=O)(Nc1cc(C(F)(F)F)ccc1N1CCOCC1)c1ccccc1 2.04%
Cc1ccc(S(=O)(=O)Nc2cc(C(F)(F)F)ccc2N2CCOCC2)cc1 1.57%
COc1ccc(NS(=O)(=O)c2cccc(C(=O)NCC3CCCO3)c2)cc1 (configuration not stated) 1.68%
COc1ccccc1N1CCN(CC(=O)Nc2cccc(F)c2)CC1 -5.83%
O=C(CN1CCCC1)Nc1ccc2c(c1)CCC2 -3.44%
O=C(CN1CCN(Cc2ccccc2)CC1)Nc1ccc2c(c1)CCC2 -3.36%
CC1CCN(CCNC(=O)c2ccc(NC(=O)C3CCCO3)cc2)CC1 (configuration not stated) 2.71%
O=C(Nc1ccc2c(c1)CN(Cc1ccccc1O)CC2)C1CCCO1 (configuration not stated) -4.54%
CCc1ccc(CC)c(S(=O)(=O)Nc2ccc(O)c(C(=O)O)c2)c1 -4.21%
O=C(O)c1ccc(NS(=O)(=O)c2cc(Cl)ccc2Cl)cc1O 3.01%
O=C(Nc1ccc(Br)cc1)C1CCN(C(=O)c2ccc(F)cc2)CC1 -10.6%
CCOC(=O)c1cnc(SCC(=O)OCC(=O)N(CC)C2CCS(=O)(=O)C2)nc1N (configuration not stated) 4.12%
COc1cccc(NC(=O)CN(C)C(=O)/C=C/c2cn(Cc3ccccc3)nc2-c2cccnc2)c1 -9.6%
O=C(Nc1ccc(F)cc1)C(c1ccccc1)N1CCN(S(=O)(=O)c2c(F)cccc2F)CC1 (configuration not stated) 22.6%
Cc1ccc(S(=O)(=O)N2CCN(C(C(=O)Nc3ccc(F)cc3)c3ccccc3)CC2)cc1 (configuration not stated) 69.8%
